Assay results from PubChem BioAssay (NCATS).
Active and inactive are the calls of the source.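 The calls were made as follows: active = compounds whose dose series gives a full or clear partial fitted curve of increased nuclear translocation; inconclusive = weak partial curve or effect only at the top dose; inactive = no dose-dependent translocation response.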

Biological target: Glucocorticoid receptor (Homo sapiens) (UniProt P04150)
Experiment: GR-GFP Redistribution (AID 450)
Conditions: U2OS GR-GFP nuclear translocation, laser cytometry, 2 h; series mostly up to 20.6 µM
Potency is read from the fitted curve at half-maximal effect.

Glucocorticoid receptor (Homo sapiens), sequence (P04150 whole entry, looked up): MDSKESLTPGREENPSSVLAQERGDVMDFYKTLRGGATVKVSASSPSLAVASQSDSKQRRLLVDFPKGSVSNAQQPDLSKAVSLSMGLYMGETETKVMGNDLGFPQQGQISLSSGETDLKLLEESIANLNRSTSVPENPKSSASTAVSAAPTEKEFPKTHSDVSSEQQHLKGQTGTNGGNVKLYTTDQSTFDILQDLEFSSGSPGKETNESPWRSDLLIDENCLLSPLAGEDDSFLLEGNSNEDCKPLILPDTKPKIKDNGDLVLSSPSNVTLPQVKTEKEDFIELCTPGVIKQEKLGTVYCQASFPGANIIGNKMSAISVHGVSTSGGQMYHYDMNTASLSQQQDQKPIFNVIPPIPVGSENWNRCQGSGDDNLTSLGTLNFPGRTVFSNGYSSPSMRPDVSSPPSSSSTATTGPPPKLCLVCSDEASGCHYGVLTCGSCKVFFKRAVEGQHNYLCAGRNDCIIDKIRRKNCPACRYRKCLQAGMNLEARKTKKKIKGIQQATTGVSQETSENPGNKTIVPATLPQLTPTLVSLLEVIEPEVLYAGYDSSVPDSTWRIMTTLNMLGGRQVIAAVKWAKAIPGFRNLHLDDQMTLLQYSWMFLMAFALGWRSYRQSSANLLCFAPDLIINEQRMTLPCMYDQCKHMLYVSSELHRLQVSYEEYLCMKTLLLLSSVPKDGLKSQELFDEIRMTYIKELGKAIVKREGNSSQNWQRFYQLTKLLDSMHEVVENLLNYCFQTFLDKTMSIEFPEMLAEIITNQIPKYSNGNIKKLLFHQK

Potency, inactive:
Cc1ccc(-c2ccccc2NC(=O)C2C3C=CC(C3)C2C(=O)O)o1 (stereo not drawn) > 20.6 µM, Clc1cccc(-c2nn3c(COc4ccccc4)nnc3s2)c1 > 20.6 µM, CCC(=O)Nc1ccc(-c2nnc(-c3ccccc3)o2)cc1 > 20.6 µM, CCn1nnc(C(=O)O)c1C(=O)O > 20.6 µM, NC(=O)/C(=N\O)c1ccccc1 > 20.6 µM, Cc1nn(C)cc1/C=N/O > 20.6 µM, CCOC(=O)CSc1nc2sc3c(c2c(=O)[nH]1)CC(C)(C)OC3 > 20.6 µM, O=C1CC(NCc2ccncc2)C(=O)N1c1ccc(Cl)cc1 (stereo not drawn) > 20.6 µM
